# Experimental data taken from ChEMBL document CHEMBL3988442, “University of Dundee, Small-Polar-MMV Screening Library” (2021).
# For part of these data: Results with a measured potency or affinity are listed apart.
# Legend:
# Parameters in all cases: scale not given: direction of the effect not stated beside the values
# [1] = biological target: Protein translocase subunit SecA (Escherichia coli (strain K12)) (UniProt P10408); experiment: Assay to Identify E. coli SecA ATPase Inhibitors; format: functional; conditions: 30 µM
# [2] = biological target: T1, Ubiquitin-activating enzyme e1, putative (Leishmania donovani (strain BPK282A1)) (UniProt E9BSI1); experiment: Leishmania donovani Ubiquitin Activating Enzyme (LdE1); format: functional; conditions: 30 µM
# T1 sequence (whole entry): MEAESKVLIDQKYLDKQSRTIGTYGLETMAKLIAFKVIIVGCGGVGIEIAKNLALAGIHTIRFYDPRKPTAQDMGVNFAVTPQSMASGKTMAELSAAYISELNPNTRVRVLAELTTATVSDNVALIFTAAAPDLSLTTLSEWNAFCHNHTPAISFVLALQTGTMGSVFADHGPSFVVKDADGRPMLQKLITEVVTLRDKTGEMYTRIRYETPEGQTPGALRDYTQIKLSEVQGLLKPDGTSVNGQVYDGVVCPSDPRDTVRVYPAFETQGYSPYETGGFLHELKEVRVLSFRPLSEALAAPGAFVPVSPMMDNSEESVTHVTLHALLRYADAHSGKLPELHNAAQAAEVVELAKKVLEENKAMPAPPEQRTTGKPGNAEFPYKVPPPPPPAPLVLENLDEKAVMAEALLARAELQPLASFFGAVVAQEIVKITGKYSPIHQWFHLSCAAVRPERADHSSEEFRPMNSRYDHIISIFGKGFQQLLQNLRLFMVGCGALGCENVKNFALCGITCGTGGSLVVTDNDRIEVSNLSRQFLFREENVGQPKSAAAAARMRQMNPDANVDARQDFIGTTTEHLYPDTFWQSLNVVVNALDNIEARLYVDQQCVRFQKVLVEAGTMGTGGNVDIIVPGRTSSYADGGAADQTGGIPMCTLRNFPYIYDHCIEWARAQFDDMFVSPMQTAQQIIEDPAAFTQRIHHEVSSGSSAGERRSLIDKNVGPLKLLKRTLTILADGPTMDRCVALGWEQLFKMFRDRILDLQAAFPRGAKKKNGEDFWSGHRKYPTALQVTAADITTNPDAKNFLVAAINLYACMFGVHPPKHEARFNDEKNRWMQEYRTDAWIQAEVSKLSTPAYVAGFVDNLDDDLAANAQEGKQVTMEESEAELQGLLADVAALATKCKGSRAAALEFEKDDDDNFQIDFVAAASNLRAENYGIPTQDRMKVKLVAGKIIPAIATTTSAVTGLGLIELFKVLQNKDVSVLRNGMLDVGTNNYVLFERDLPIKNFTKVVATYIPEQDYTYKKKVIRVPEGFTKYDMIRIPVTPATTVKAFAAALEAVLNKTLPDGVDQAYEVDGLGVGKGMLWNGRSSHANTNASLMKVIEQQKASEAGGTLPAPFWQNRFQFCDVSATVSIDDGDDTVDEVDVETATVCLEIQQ
# [3] = biological target: T2, Aspartate--tRNA(Asp/Asn) ligase (Mycobacterium tuberculosis (strain ATCC 25618 / H37Rv)) (UniProt P9WFW3); experiment: Assay for Asp RNA synthetase-1 from Mycobacterium tuberculosis; format: functional; conditions: 30 µM; also: in the data most compounds retested in dose-response had high values
# T2 sequence (whole entry): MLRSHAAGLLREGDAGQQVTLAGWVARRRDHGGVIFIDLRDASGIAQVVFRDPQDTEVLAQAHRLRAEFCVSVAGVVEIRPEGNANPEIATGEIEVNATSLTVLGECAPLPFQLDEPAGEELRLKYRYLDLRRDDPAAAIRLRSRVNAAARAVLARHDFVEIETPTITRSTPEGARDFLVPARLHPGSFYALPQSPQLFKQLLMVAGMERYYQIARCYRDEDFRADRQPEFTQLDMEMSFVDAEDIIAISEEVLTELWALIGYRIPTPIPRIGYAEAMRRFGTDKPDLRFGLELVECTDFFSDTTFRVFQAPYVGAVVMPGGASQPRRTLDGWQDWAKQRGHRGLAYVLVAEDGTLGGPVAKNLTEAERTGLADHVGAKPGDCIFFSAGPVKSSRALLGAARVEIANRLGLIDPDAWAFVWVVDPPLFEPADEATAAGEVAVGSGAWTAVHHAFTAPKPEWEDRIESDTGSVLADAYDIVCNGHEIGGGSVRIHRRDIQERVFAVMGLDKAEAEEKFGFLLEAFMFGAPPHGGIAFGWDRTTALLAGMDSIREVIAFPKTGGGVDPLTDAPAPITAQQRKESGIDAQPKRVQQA
# [4] = biological target: Sialic acid-binding Ig-like lectin 9 (Homo sapiens) (UniProt Q9Y336); experiment: Hs-Siglec9 ALPHAscreen SOP 20170721; conditions: 10 µM
# Trypanosoma cruzi = experiment: Trypanosoma cruzi phosphomannomutase and mannose-1-phosphate guanylyltransferase assay; format: functional; conditions: 10 µM
# [5] = biological target: T3, Arginase-2, mitochondrial (Homo sapiens) (UniProt P78540); experiment: in vitro enzyme assay to detect the production of urea directly proportional to the activity of Arginase II; format: functional; conditions: 33.3 µM; also: in the data most compounds retested in dose-response had high values
# T3 sequence (whole entry): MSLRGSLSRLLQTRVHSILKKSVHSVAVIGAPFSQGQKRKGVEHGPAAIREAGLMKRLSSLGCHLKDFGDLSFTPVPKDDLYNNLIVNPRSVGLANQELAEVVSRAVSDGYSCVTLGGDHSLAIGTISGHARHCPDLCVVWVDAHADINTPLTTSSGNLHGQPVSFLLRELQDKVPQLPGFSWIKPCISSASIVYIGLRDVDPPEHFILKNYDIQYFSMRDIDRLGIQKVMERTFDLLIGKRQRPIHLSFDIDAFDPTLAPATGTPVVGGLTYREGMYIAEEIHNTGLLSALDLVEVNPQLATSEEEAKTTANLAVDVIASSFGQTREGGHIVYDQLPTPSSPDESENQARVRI
# [6] = biological target: T4, Proteasome subunit beta (Trypanosoma cruzi) (UniProt O96673); experiment: Trypanosoma cruzi proteasome chymotrypsin-like activity (TcProtChymo) assay.; also: in the data most compounds retested in dose-response had high values; format: functional; conditions: 9.37 µM
# T4 sequence (whole entry): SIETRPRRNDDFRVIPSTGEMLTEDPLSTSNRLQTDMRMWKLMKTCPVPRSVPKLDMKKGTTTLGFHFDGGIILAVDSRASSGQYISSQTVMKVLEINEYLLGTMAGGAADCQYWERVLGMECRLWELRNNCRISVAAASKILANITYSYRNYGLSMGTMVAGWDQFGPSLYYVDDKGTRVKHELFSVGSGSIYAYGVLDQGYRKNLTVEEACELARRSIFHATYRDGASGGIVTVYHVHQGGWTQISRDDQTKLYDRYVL
# Homo sapiens = species on record: Homo sapiens; experiment: To identify inhibition of the IFN signalling (Jak-Stat) pathway via expression of an eGFP reporter gene under the control of an IFN-stimulated response element (ISRE) containing MxA promoter.; format: functional; conditions: 30 µM
# [7] = biological target: Shiga toxin 2 (Escherichia coli O157:H7) (UniProt P09385+P09386); experiment: E. coli 0.157:H7 Shiga Toxin SOP - stx2 screening assay; format: functional; conditions: 30 µM
# [8] = biological target: T5, Tyrosyl-tRNA synthetase, putative (Trypanosoma cruzi (strain CL Brener)) (UniProt Q4DSP6); experiment: Trypanosoma cruzi tyrosyl tRNA synthetase (TcYRS) _High Tyrosine SOP; format: functional; conditions: 30 µM; also: in the data most compounds retested in dose-response had high values
# T5 sequence (whole entry): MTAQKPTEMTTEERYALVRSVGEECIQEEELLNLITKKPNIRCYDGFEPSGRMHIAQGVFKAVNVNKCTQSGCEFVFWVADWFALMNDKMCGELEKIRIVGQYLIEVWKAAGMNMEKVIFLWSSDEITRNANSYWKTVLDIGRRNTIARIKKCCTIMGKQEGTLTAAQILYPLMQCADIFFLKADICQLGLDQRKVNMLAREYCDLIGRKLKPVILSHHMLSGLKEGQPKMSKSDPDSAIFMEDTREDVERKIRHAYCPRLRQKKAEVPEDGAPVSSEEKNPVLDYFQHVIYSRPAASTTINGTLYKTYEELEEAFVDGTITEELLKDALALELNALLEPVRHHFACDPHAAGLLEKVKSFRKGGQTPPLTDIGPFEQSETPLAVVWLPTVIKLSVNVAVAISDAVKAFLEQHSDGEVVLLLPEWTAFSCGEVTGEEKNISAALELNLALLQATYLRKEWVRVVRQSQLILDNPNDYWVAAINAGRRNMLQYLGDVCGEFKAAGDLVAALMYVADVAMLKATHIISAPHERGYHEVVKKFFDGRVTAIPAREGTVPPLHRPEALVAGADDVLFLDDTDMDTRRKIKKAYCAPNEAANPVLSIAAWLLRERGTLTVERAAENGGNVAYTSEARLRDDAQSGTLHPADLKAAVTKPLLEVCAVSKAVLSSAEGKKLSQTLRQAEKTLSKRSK
# [9] = biological target: T5, Tyrosyl-tRNA synthetase, putative (Trypanosoma cruzi (strain CL Brener)); experiment: Trypanosoma cruzi tyrosyl tRNA synthetase (TcYRS) SOP; format: functional; conditions: 30 µM
# [10] = biological target: Chromo domain-containing protein 1 (Saccharomyces cerevisiae (strain ATCC 204508 / S288c) (Baker's yeast)) (UniProt P32657); experiment: ScCHD-1 Enzyme Inhibition Assay; format: functional; conditions: 30 µM; also: in the data most compounds retested in dose-response had high values
# [11] = biological target: AMP-activated protein kinase, AMPK (Homo sapiens) (UniProt P54646+O43741+P54619+Q9UGJ0+Q9Y478+Q13131+Q9UGI9); experiment: AMP-dependent Kinase enzyme assay. An in vitro enzyme assay that detects ADP turnover that is directly proportional to AMPK activity. This uses naive AMPK that is activated during the assay with MK-8722; format: functional; conditions: 30 µM
# Protein translocase subunit SecA (Escherichia coli (strain K12)), sequence (P10408 whole entry): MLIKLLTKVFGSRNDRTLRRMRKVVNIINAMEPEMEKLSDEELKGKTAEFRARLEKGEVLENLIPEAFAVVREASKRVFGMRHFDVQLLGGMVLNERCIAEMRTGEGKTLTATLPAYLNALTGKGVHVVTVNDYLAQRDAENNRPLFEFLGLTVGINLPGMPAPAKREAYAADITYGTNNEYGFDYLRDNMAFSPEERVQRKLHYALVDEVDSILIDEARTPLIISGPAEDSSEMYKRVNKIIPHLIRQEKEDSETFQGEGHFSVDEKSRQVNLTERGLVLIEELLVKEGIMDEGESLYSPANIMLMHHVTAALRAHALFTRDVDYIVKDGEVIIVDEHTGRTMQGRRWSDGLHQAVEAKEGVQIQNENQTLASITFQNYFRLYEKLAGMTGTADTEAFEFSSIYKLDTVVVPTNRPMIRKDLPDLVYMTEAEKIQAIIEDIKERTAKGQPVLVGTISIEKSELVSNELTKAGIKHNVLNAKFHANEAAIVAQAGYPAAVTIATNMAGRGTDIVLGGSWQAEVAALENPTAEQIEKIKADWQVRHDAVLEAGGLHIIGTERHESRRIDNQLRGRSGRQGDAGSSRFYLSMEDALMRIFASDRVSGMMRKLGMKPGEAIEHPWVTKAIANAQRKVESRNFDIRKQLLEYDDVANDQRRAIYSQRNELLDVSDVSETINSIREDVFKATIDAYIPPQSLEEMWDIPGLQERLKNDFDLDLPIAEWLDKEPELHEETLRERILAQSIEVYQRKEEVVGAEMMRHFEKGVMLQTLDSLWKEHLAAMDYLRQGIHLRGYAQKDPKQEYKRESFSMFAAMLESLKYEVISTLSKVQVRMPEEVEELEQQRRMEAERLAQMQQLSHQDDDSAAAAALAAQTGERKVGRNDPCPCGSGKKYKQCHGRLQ
# Chromo domain-containing protein 1 (Saccharomyces cerevisiae (strain ATCC 204508 / S288c) (Baker's yeast)), sequence (P32657 whole entry, the tested form may be a part): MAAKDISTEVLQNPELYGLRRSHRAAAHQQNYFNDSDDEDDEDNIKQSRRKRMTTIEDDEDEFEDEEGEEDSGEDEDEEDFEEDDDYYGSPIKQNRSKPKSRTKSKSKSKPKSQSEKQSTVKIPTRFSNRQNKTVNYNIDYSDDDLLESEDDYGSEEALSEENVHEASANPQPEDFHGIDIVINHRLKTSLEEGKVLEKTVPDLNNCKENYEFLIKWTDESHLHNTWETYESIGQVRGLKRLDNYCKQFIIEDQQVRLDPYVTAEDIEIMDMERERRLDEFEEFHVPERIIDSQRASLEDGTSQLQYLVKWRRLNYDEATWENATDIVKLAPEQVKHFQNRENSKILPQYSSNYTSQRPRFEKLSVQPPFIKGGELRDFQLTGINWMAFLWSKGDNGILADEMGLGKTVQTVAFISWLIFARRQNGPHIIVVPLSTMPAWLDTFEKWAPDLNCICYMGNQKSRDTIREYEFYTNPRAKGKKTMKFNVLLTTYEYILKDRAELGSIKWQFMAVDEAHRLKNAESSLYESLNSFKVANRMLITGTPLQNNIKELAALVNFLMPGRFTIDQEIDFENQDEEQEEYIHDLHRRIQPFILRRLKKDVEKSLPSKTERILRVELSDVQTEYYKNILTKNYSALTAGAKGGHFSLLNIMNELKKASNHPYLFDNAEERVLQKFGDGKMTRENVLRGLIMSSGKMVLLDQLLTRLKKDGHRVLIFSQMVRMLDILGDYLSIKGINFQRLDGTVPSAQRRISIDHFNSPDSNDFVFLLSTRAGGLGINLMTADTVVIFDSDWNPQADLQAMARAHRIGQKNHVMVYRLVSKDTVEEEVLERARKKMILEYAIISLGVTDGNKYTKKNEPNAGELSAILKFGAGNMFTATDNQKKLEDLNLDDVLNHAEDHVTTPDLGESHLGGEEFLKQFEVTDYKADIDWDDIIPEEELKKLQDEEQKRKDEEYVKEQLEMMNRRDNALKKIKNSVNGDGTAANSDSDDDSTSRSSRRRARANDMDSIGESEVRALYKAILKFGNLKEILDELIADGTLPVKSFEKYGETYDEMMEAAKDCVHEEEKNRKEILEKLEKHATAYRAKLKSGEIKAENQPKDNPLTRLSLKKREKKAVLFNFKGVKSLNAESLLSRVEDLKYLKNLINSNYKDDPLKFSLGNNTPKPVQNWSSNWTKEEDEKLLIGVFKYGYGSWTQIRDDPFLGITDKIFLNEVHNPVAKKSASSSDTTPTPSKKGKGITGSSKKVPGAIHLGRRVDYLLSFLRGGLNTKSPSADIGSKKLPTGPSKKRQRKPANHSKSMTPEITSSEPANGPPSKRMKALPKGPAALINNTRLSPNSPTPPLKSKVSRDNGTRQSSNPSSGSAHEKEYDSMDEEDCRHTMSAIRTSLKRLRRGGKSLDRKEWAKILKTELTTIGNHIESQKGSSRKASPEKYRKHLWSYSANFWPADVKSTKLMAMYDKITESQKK
# Sialic acid-binding Ig-like lectin 9 (Homo sapiens), sequence (Q9Y336 whole entry): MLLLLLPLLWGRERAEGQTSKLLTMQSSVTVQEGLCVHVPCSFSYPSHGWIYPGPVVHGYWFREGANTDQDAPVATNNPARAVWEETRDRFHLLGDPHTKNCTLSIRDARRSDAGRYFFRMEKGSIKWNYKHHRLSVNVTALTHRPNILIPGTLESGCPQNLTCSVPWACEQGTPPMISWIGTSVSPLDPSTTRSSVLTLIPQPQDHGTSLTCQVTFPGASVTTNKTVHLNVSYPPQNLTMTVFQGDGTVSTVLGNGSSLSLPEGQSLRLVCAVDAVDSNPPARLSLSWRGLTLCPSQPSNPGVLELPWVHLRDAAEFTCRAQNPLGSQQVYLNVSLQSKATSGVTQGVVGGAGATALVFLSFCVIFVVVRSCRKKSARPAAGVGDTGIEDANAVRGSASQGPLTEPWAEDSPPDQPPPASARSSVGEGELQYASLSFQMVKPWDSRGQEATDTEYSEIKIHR
SMILES,Percent Effect [1] [%],Percent Effect [2] [%],Percent Effect [3] [%],Percent Effect [4] [%],Percent Effect (Trypanosoma cruzi) [%],Percent Effect [5] [%],Percent Effect [6] [%],Percent Effect (Homo sapiens) [%],Percent Effect [7] [%],Percent Effect [8] [%],Percent Effect [9] [%],Percent Effect [10] [%],Percent Effect [11] [%]
COCCNC(=O)c1cn(C(C)(C)C)c2ncccc12,107,6.67,2.31,-7.99,0.197,6.2,11,3.2,4,0,10,-17.6,–
Cc1nn(C)c(N(C)C)c1CNC(C)Cc1c(F)cccc1F (configuration not stated),-1.71,26,3.29,10.5,4.85,5.12,7.89,5.28,-17.2,6.86,23.5,-9.67,–
c1cnc(N2CCC3(COCCN(CC4CC4)C3)C2)nc1 (configuration not stated),-1.87,3.9,6.45,-2.75,-3.21,0,14.2,-5.95,3.4,3.68,10.3,-1.41,–
CCC(O)CN1CCN(C(=O)Cc2cc(Cl)ccc2OC)CC1 (configuration not stated),1.11,13,-1.9,12.1,-1.31,-3.89,4.04,13.4,-9.78,4.9,21.2,-7,–
CNCCc1nc2cc(F)ccc2[nH]1,-3.21,0,5.99,-3.69,-6.13,5.21,5.23,4.18,–,-4.92,-8.64,-3.45,-8.1
COCC(=O)N1C[C@@H]2OCCN(Cc3c(C)noc3C)[C@@H]2C1,-1.15,1.3,-3.8,-1.81,3.02,17,27.1,5.87,-14.3,5.79,10.3,24,–
O=C(C1CC(=O)N(c2ccccc2Br)C1)N1CCC2(CC1)OCCO2 (configuration not stated),-3.76,-10.7,2.47,-2.82,-3.21,2.6,11.2,0.465,–,1.64,8.64,-2.41,-5.79
CN(C)CCN1CCCC12CCN(C(=O)c1cccnc1)CC2,-0.609,3.9,1.98,-1.37,0.563,4.11,8.5,-12.2,-15.3,3.87,7.5,1.23,–
Cn1cc(CN2C[C@@H]3[C@@H](C2)OCC(=O)N3Cc2ccncc2)cn1,-5.79,3.9,4.5,-1.61,1.07,0.81,15.8,8.18,1.35,-0.526,17.9,0.0412,–
O=C(Cc1ccc(-n2cccn2)cc1)N1CCN2CCCCC2C1 (configuration not stated),-4.18,-10.7,-7.19,2.63,-5.42,3.55,9.58,0.299,-24.9,1.58,5.13,-13.6,–
Cc1noc(C)c1CN1CCCC2(CCN(C(=O)CC3CC3)C2)C1 (configuration not stated),-8.86,3.9,1.46,3.29,-0.375,2.74,1.97,12.4,-4.85,1.93,-10,-8.2,–
